Source: PubChem BioAssay (NCATS)
Inconclusive results are not listed. Calls of active or inactive are those of the source. Calls come from the whole dose curve; as a rule, active = well fitted inhibition curve with a large enough effect; inconclusive = small, poorly fitted or top-dose-only effect; inactive = flat fitted curve, though single readings scatter.

Assays:
Assay in all cases: qHTS profiling for inhibitors of Plasmodium falciparum proliferation (AID 504749); note: nearly all actives have a fitted effect of over 60% in size
Settings in all cases: P. falciparum in erythrocytes, SYBR Green DNA, 72 h; series mostly up to 28.7 µM
[1] = system: DFO2036
Method in brief: (§1)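 SYBR Green fluorescence of parasite DNA, read after lysis and overnight dark incubation, measured growth over 72 h in erythrocyte culture at 0.3% parasitemia and 2.5% hematocrit. Data normalised to DMSO and 0.29 uM artemisinin, with plate-drift correction.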

[2] = system: DIV17
Method in brief: as §1

[3] = system: DIV30
Method in brief: as §1

[4] = system: Dd2
Method in brief: as §1

[5] = system: ECU
Method in brief: as §1

[6] = system: FAB9
Method in brief: as §1

[7] = system: GB4
Method in brief: as §1

[8] = system: HB3
Method in brief: as §1

[9] = system: ICS
Method in brief: as §1

[10] = system: DIV14
Method in brief: as §1

Measured: Potency
Potency is the fitted concentration of half-maximal effect.

CCCCc1ccc(C(=O)O)nc1
not listed: [10]
inactive: all other assays above

CN(C)[C@@H]1C(=O)C(C(N)=O)=C(O)[C@@]2(O)C(=O)C3=C(O)c4c(O)cccc4[C@@](C)(O)[C@H]3[C@H](O)[C@@H]12
active: [4] 3.55 µM
inactive: [10] | [2] | [5] | [6]

CC(=O)[O][Hg][c]1ccccc1
active: [1] 3.98 µM | [10] 4.78 µM | [2] 4.26 µM | [4] 0.126 µM | [5] 10 µM | [6] 3.98 µM | [7] 4.26 µM | [8] 6.31 µM | [9] 3.55 µM

CCCCCCCCCC(CC)c1ccc(S(=O)(=O)O)cc1 (stereo not given)
inactive: all assays above

CN1C2CCC1CC(OC(=O)c1cc(Cl)cc(Cl)c1)C2 (stereo not given)
inactive: [1] | [3] | [4] | [6] | [7] | [8]

O=C(O)COc1ccccc1
inactive: all assays above

O=C(O)C(Cl)Cl
inactive: all assays above

NC(=O)CN1CC(O)CC1=O (stereo not given)
inactive: all assays above

Cc1ccc(Cl)c(O)c1
inactive: all assays above

CN[C@@H]1C[C@@H](c2ccc(Cl)c(Cl)c2)c2ccccc21
active: [10] 5.36 µM | [2] 7.57 µM | [4] 10 µM | [9] 10 µM
inactive: [6]

COC(C)(C)CCCC(C)C/C=C/C(C)=C/C(=O)OC(C)C (stereo not given)
inactive: [1] | [6]

C1CCC(NC2CCCCC2)CC1
inactive: all assays above

C=CCN1CC[C@]23CCCCC2[C@H]1Cc1ccc(O)cc13 (stereo not given in full)
active: [4] 11.2 µM
not listed: [7]
inactive: all other assays above

C[C@]12CCC(=O)C(O)=C1CC[C@@H]1[C@H]3CCC(=O)[C@@]3(C)CC[C@@H]12
not listed: [1] | [2] | [10]
inactive: all other assays above

CCCN1CCC[C@H](c2cccc(O)c2)C1
inactive: [1] | [10] | [3] | [5] | [6] | [8]

CC[N+]1(CCOC(=O)C(O)(c2ccccc2)c2ccccc2)CCCCC1
inactive: all assays above

O=[N+]([O-])c1ccc([As](=O)(O)O)cc1
active: [1] 5.01 µM | [10] 10.7 µM | [2] 12 µM | [3] 8.49 µM | [4] 3.98 µM | [5] 3.55 µM | [7] 8.49 µM | [8] 12.6 µM | [9] 8.91 µM

CCCCCCCCCCCCCCCC[N+](C)(C)C
active: [10] 6.75 µM | [2] 8.49 µM | [5] 8.91 µM | [7] 4.78 µM | [9] 7.08 µM

CC(=O)OCC1=C(C(=O)O)N2C(=O)[C@@H](N)[C@@H]2SC1
not listed: [1]
inactive: all other assays above

COC(=O)c1cncn1C(C)c1ccccc1 (stereo not given)
inactive: [10] | [2] | [3] | [7]

Cc1cc(O)ccc1Cl
inactive: all assays above

NC1=NC(=O)N2CC12 (stereo not given)
inactive: [10] | [3] | [6]
active: [9] 11.2 µM

COC(=O)[C@@H](N)CCCN=C(N)N[N+](=O)[O-]
inactive: all assays above

C#CC1(O)CCC2C3CCC4=CC(=O)CCC4(C)C3CCC21C (stereo not given)
inactive: all assays above

c1ccc(C2(c3ccccc3)CC2C2=NCCN2)cc1 (stereo not given)
inactive: [1] | [3] | [4] | [5] | [6] | [8]

CC(C)NC(C)Cc1ccc(I)cc1 (stereo not given)
inactive: [1] | [5] | [6] | [8] | [9]
